# Reference: the supplement of paper PMC12636033
# ± gives the standard deviation of the averaged measurements. Whole data set: some 33,000 sequences, median “E-score (rank enrichment, -0.5 to 0.5)” near -0.0043, cut for the highest 2% near 0.24. For the sample, the highest values were picked, then their nearest neighbours and some sequences at random.
# Tested on: 2Sp-muMax20 (muMax20 with two 2,6-bis(methyl)pyridine Cys staples)
# Experiment: PBM 8-mer E-score (E-score (rank enrichment, -0.5 to 0.5)); higher = stronger preferential binding
# Procedure: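 Protein binding microarray (universal PBM chip covering all 10-mers in fixed probe flanks) with chemically synthesized human Max(13-93) bHLH-LZ analogs (not full-length Max) bearing noncanonical residues (hArg, Tha, Aib, Nle at 65) and aromatic Cys staples. Read-out per 8-mer (and its reverse complement): E-score (rank-based enrichment, -0.5 to 0.5) and Z-score of median probe intensity.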
row,Sequence,PBM 8-mer E-score
1,TGTTTTAA,0.0917 ± 0.0018
2,CACGCGCA,0.0178 ± 0.093
3,ATGTTTGA,0.176 ± 0.031
4,ATGCGTAC,0.00487 ± 0.0049
5,TTATAAAA,0.272 ± 0.021
6,TCACAAAA,0.0933 ± 0.021
7,GAGCTGAA,0.0148 ± 0.13
8,ACGGCTAA,-0.0509 ± 0.014
9,TAAACGAA,0.143 ± 0.00096
10,GCCACTTA,0.0747 ± 0.039
11,CACCTGAC,0.0247 ± 0.0091
12,CTACAGCA,0.0474 ± 0.16
13,CATGATTC,0.0562 ± 0.0054
14,CTGCATTA,0.107 ± 0.025
15,CCTCCCCA,0.31 ± 0.028
16,ACCAATAG,-0.0592 ± 0.066
17,AACAAATT,0.265 ± 0.0042
18,ACATCGAG,0.0846 ± 0.046
19,AATATAAT,0.22 ± 0.015
20,GACGTGGC,0.0114 ± 0.026
21,CCCATAAG,0.182 ± 0.018
22,ACCATATA,0.23 ± 0.082

row,Sequence,PBM 8-mer E-score
1,TATCCCCA,0.239 ± 0.014
2,ATATAAAG,0.21 ± 0.017
3,AAAAATAG,0.122 ± 0.058
4,CCCAGCTC,-0.0772 ± 0.05
5,AGCCTCTG,-0.079 ± 0.05
6,ATCACGTA,0.00227 ± 0.14
7,GGATTCTA,0.0681 ± 0.064
8,ACTCCCCT,0.182 ± 0.027
9,ATACTAGA,0.26 ± 0.055
10,TATTCTAA,0.246 ± 0.003
11,CGAGTAAG,0.0344 ± 0.035
12,AAAGGCCC,-0.012 ± 0.043
13,CCACACTA,0.261 ± 0.026
14,AGAATTTC,-0.0921 ± 0.041
15,TACTATAA,0.261 ± 0.011
16,CTTGTATA,0.17 ± 0.0046
17,ACCTGGAT,-0.149 ± 0.028
18,AACTGTAT,0.104 ± 0.043
19,AGCGTGAC,0.0983 ± 0.058
20,ACGTGTCT,0.26 ± 0.046
21,CTTCGAGA,-0.0158 ± 0.028
22,AATATTCT,0.231 ± 0.057

row,Sequence,PBM 8-mer E-score
1,ACACGTAG,-0.0191 ± 0.055
2,CCTGCCAC,-0.0854 ± 0.043
3,ACGCATGC,0.277 ± 0.06
4,AATACAGA,0.00182 ± 0.094
5,GCAGCGAA,-0.157 ± 0.066
6,AGTAATTA,0.256 ± 0.051
7,CAGCGTGG,0.039 ± 0.028
8,AACATGTT,0.304 ± 0.043
9,CAGCATGC,0.245 ± 0.055
10,GCGCGCAA,0.184 ± 0.057
11,CCCGTGTC,-0.204 ± 0.024
12,GGTGCGAA,0.0856 ± 0.053
13,ACTACACG,0.134 ± 0.1
14,CCCCTCCG,-0.0068 ± 0.12
15,AAAAAGCA,0.206 ± 0.014
16,AAAATGCT,0.263 ± 0.0092
17,ATGTAAAT,0.159 ± 0.029
18,CTAGGGGC,0.0163 ± 0.073
19,CCTTTCAC,0.0665 ± 0.067
20,CGCTCCCC,-0.1001 ± 0.00055
21,CAACGCCG,-0.168 ± 0.12
22,TCCGATAA,-0.23 ± 0.14

row,Sequence,PBM 8-mer E-score
1,GCCATGTA,0.0368 ± 0.0029
2,CCAATTGC,0.108 ± 0.012
3,ATTGCAAC,0.0277 ± 0.07
4,AGCACCAG,-0.0554 ± 0.022
5,AAGCACTA,0.0985 ± 0.0016
6,TCGATACA,0.197 ± 0.0083
7,CAGCGGGG,-0.157 ± 0.043
8,TACAAAAA,0.26 ± 0.052
9,TCCCTTCA,0.107 ± 0.057
10,AACGCTCG,0.0415 ± 0.059
11,CAACTAGC,0.0239 ± 0.018
12,TTACTGAA,0.0517 ± 0.035
13,ATCAACTC,0.0114 ± 0.058
14,ATAATCAG,0.304 ± 0.005
15,GTATAATA,0.26 ± 0.018
16,CGCCCATA,0.0508 ± 0.075
17,TTCGGCAA,0.0437 ± 0.12
18,CAGAAAAC,0.0606 ± 0.042
19,CCATGTGC,0.114 ± 0.025
20,AATGCGCA,0.229 ± 0.021
